# Laboratory results reported in PubChem BioAssay.
# Calls of active or inactive are those of the source.
# Key:
# [1] = anti-His antibody binders, primary screen, artefact control for SMM control protein annotation, biochemical, small-molecule microarray, 635 nm fluorescence (AID 1128); details: anti-His Alexa647 antibody binding, higher = more signal;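 also: score merges feature fluorescence with signal-to-noise for each printed compound spot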
# [2] = system: Human papillomavirus type 1a E7 protein (residues 1-88); test: HPV1a E7 small-molecule binders, primary screen, biochemical, small-molecule microarray, residues 1-88, 635 nm (AID 1129); details: small-molecule microarray binding, fluorescence 635 nm; higher = more signal
# [3] = target: Focal adhesion kinase 1 (Homo sapiens) (UniProt Q05397); test: small-molecule microarray binders of FAK, primary screen, biochemical, 635/667 nm fluorescence, BSA, DTT (AID 1130); details: PTK2 binding, 635 nm fluorescence, higher = more signal;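 also: composite of spot emission at 667 nm and signal to noise over triplicate slides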
# Chain of Focal adhesion kinase 1 (Homo sapiens) (Q05397 whole entry, looked up): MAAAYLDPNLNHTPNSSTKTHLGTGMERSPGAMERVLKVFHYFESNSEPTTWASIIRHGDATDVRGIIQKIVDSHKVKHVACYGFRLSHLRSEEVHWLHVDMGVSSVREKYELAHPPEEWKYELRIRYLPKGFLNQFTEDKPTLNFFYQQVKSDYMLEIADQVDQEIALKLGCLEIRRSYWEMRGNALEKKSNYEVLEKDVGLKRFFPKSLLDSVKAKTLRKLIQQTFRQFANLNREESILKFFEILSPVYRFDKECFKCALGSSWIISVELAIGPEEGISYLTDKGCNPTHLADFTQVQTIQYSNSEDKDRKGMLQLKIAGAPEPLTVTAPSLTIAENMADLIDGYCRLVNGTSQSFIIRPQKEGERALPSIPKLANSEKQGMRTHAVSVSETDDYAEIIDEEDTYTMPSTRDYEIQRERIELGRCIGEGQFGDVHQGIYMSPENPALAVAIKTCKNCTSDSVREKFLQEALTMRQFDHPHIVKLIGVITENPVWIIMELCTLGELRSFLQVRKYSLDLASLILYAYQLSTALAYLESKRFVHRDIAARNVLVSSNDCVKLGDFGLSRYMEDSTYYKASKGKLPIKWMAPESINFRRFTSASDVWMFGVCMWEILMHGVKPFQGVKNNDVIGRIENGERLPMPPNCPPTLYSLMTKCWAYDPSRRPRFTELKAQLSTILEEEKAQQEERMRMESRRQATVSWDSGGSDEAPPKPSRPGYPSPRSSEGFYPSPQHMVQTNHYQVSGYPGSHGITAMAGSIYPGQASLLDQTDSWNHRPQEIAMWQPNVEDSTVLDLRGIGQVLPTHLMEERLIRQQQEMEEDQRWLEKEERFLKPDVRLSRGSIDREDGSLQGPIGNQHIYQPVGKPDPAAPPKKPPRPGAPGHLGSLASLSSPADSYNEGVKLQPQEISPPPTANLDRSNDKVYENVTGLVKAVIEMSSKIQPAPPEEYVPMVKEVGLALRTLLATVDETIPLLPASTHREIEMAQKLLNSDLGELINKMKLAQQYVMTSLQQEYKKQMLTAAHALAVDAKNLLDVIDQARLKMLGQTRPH
# [4] = system: Fibrinogen (Alexa647-labelled); test: fibrinogen binders on compound microarrays, profiling panel, artefact control for SMM control-protein annotation, biochemical, small-molecule microarray, 635/667 nm fluorescence (AID 1131); details: fibrinogen-A647 binding fluorescence, higher = more signal;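 also: z-score merges 667 nm fluorescence with per-spot signal-to-noise over triplicate slides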
# [5] = target: Follistatin (Homo sapiens) (UniProt P19883); test: follistatin binders on small-molecule microarrays, primary screen, biochemical, small-molecule microarray, 635/667 nm fluorescence (AID 1132); details: FST binding, 635 nm fluorescence, higher = more signal
# Chain of Follistatin (Homo sapiens) (P19883 whole entry, looked up): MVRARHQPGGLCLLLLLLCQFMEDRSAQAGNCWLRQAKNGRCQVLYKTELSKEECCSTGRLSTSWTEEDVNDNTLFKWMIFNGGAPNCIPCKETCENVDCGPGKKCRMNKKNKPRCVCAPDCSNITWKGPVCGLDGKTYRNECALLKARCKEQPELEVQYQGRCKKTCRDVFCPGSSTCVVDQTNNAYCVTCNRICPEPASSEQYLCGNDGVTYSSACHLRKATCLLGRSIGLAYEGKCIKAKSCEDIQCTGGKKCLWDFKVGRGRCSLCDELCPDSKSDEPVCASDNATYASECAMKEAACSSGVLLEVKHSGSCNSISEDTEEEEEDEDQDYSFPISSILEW
# [6] = target: Fibroblast growth factor 2 (Homo sapiens) (UniProt P09038); test: FGF2 binders on small-molecule microarrays, primary screen, biochemical, small-molecule microarray, 635/667 nm fluorescence (AID 1133); details: small-molecule microarray binding, FGF2, fluorescence 635/667; higher = more signal
# Chain of Fibroblast growth factor 2 (Homo sapiens) (P09038 whole entry, looked up): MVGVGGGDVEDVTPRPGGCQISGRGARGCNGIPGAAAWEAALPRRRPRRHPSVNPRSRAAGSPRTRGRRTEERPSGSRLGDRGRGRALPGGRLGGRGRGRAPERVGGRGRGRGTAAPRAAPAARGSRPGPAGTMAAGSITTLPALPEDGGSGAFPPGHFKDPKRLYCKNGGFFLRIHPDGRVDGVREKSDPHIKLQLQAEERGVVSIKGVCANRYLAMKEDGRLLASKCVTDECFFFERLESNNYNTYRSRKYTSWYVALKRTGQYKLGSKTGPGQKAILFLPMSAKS
# [7] = mitochondrial membrane potential change in A549 cells, profiling panel, cell-based, JC-1 fluorescence, basal, 24 h, 100 nL (AID 1138); details: higher = more signal;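 also: A549 lung adenocarcinoma cells under basal conditions with no added stimulus; test concentration not given here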
# Lefty1 = Lefty1 binders on small-molecule microarrays, primary screen, biochemical, small-molecule microarray, 635/667 nm fluorescence (AID 1139); details: small-molecule microarray binding, fluorescence 635/667; higher = more signal
# [8] = system: wheat germ agglutinin (Triticum aestivum), Alexa647-labelled; test: wheat germ agglutinin binders on compound microarrays, profiling panel, artefact control for SMM control-protein annotation, biochemical, small-molecule microarray, 635/667 nm fluorescence (AID 1140); details: WGA-A647 binding, 635 nm fluorescence, higher = more signal;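 also: score merges 667 nm feature emission with signal to noise over triplicate slides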
# [9] = target: Luciferin 4-monooxygenase (Photinus pyralis) (UniProt P08659); test: firefly luciferase enzyme inhibitors, primary screen, biochemical, luminescence, purified enzyme, 2006 set (AID 1141); details: SteadyGlo luminescence, 30 min, higher = more signal, called active from +8 up or from −8 down;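 also: cell-free assay with purified firefly luciferase at 100 ng per well in PBS; test concentration not given here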
# Chain of Luciferin 4-monooxygenase (Photinus pyralis) (P08659 whole entry, looked up): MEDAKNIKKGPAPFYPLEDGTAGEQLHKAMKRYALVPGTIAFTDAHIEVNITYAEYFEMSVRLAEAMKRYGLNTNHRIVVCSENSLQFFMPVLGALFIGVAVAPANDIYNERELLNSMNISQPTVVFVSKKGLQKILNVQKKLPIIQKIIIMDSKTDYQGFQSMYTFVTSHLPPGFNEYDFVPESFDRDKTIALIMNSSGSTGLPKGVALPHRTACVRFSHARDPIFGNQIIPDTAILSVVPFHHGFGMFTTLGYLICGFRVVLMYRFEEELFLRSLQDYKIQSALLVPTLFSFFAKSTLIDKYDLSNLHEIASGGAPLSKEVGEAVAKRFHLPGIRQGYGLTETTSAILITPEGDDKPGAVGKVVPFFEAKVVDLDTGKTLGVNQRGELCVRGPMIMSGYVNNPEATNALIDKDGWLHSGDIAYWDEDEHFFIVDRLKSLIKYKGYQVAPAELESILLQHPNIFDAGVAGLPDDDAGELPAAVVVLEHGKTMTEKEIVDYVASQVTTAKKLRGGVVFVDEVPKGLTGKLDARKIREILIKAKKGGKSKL
Compound,composite z-score [1],composite z-score [2],composite z-score [3],composite z-score [4],composite z-score [5],composite z-score [6],z-score [7],composite z-score (Lefty1),composite z-score [8],z-score [9]
O=C1C[C@@](C(=O)O)(c2ccc([N+](=O)[O-])cc2)[C@@H](c2ccc(CO)cc2I)N1C1CCCCC1,0.806,0.796,0.113,0.873,0.539,0.293,-0.706,0.471,0.832,-0.411 (inactive)
C=CCN1C(=O)[C@]2(COC(c3ccc(OCCCO)cc3)=N2)Cc2ccccc21,3.08,1.15,0.0652,0.885,1.08,1.08,0.604,-0.14,-0.0492,-3.52 (inactive)
CN1C(=O)C2C=CC(C(O)C(C)(C)C)N(Nc3ccccc3)C2C1=O (stereo not given),0.218,-0.178,0.694,-0.0163,-0.288,-0.695,0.31,-1.06,-0.062,0.856 (inactive)
C=C(C(=O)CC[C@@H](OC(C)=O)c1ccc(OCCO)cc1)C(C)C,0.521,0.0161,0.019,0.933,0.627,1.29,-0.316,-0.12,0.0487,-1.08 (inactive)
CC(c1ccccc1)C(O)C1C=CC2C(=O)N(c3ccccc3)C(=O)C2N1Nc1ccccc1F (stereo not given),1.35,1.2,0.583,0.994,0.473,-0.645,-0.673,0.226,0.439,1.94 (inactive)
COc1ccc(C#Cc2ccc3c(c2)[C@]2(C(=O)N3)[C@H](C(=O)N3CCN(c4ncccn4)CC3)[C@H]3C(=O)O[C@H](c4ccccc4)[C@H](c4ccccc4)N3[C@@H]2c2ccc(O)cc2)cc1,0.658,1.2,0.392,0.972,1.2,0.485,-0.799,0.884,0.4,-0.374 (inactive)
CC1CC/C=C\[C@H]2OC34C=CCN(CCN5CCOCC5)C(=O)[C@H]3N(CCCCCO)C(=O)[C@@H]4C2C(=O)O1 (stereo not given in full),-0.417,-1.44,-0.197,-1.2,-0.381,-0.206,-0.485,-0.376,-0.577,-0.115 (inactive)
C=CCOC(=O)[C@@H]1[C@H]2C(=O)O[C@H](c3ccccc3)[C@H](c3ccccc3)N2[C@H](c2ccc(OCCOC(=O)[C@H]3C[C@H]4C(=O)N[C@@H](CCCC[N+](C)(C)C)C(=O)N4[C@H]3c3cccc(OCCO)c3)cc2)[C@@]12C(=O)Nc1ccc(I)cc12,1.3,1.18,0.163,0.496,1.4,1.55,-0.93,1.15,0.115,-0.138 (inactive)
COC(=O)c1c2oc(c1C(=O)OC)C(=O)N[C@H](Cc1ccccc1)Cn1nncc1C1(CCCCC1)NC(=O)N[C@H](CO)CC2,0.265,0.275,0.13,-0.0472,0.373,0.1,3.5,0.553,-0.0322,-0.676 (inactive)
CO[C@H]1O[C@H](CO)[C@@H](OC(=O)Nc2ccccc2-c2ccccc2)[C@H](OC(=O)Nc2ccccc2-c2ccccc2)[C@H]1OC(=O)Nc1ccccc1-c1ccccc1,2.54,1.27,0.464,1.02,1.3,1.63,0.147,0.644,0.745,-1.35 (inactive)
CCCCCN1CC=CC23O[C@@H]4C=CCCOC(=O)C4[C@H]2C(=O)N(CCCO)[C@@H]3C1=O (stereo not given in full),0.199,-0.388,-0.572,-0.677,-0.182,-0.311,-0.891,-0.364,0.0083,0.126 (inactive)
C=CCOC(=O)[C@@H]1[C@H]2C(=O)O[C@H](c3ccccc3)[C@H](c3ccccc3)N2[C@H](c2ccc(OCCOC(=O)[C@H]3C[C@H]4C(=O)N[C@@H](Cc5ccccc5)C(=O)N4[C@H]3c3ccc(O)cc3)cc2)[C@@]12C(=O)Nc1ccc(I)cc12,1.77,1.19,0.0087,0.521,1.36,1.39,-1.55,1.32,0.815,-1.79 (inactive)
COc1ccc(C#Cc2ccc3c(c2)[C@]2(C(=O)N3)[C@H](C(=O)N3CCc4cc(OC)c(OC)cc4C3)[C@H]3C(=O)O[C@H](c4ccccc4)[C@H](c4ccccc4)N3[C@@H]2c2ccc(OCCO)cc2)cc1,0.441,1.2,1.1,0.821,1.21,1.24,-1.09,0.941,1.17,-0.297 (inactive)
C/C=C/[C@H](CCn1cc([C@H](O)c2ccccc2)nn1)[Si](C)(C)c1ccc(OC)cc1,0.382,-0.559,-0.3,-1.17,-0.735,-0.997,0.45,-0.781,-0.777,0.173 (inactive)
O=C1O[C@@H](c2ccccc2)[C@@H](c2ccccc2)N2[C@@H](c3ccccc3OCCO)[C@]3(C(=O)Nc4ccc(C#CC5(O)CCCCCC5)cc43)[C@@H](C(=O)NC[C@H](O)c3ccccc3)[C@H]12,1.82,1.2,1.03,-0.51,1.17,0.106,-1.15,1.54,1.21,-0.215 (inactive)
COc1ccc(CCNC(=O)[C@@]2(C)c3ccccc3C(=O)N(Cc3ccccc3)[C@H]2c2ccc(CO)cc2)cc1,1.01,1.29,0.652,1,1.45,1.42,-1.72,1.57,0.62,1.11 (inactive)
Cc1ccc(S[C@]2(C(=O)NCCCN(C)C)CC(=O)N(C(C)C)[C@@H]2c2ccc(CO)cc2I)cc1,-0.537,-0.393,0.225,-0.952,0.296,-1.01,1.97,0.0228,-0.19,0.216 (inactive)
COCCOC(=O)N1C(=O)[C@@]2(c3cc(C#Cc4ccc(OC)cc4)ccc31)[C@H](C(N)=O)[C@H]1C(=O)O[C@H](c3ccccc3)[C@H](c3ccccc3)N1[C@@H]2c1ccc(O)cc1,-0.994,-0.923,-0.582,-1.48,-0.694,-2.13,-0.335,-2.08,0.17,-0.245 (inactive)
C=CCOC(=O)[C@H]1[C@@H]2C(=O)O[C@@H](c3ccccc3)[C@@H](c3ccccc3)N2[C@@H](c2ccc(OCCOC(=O)[C@H]3C[C@H]4C(=O)N[C@@H](CCCC[N+](C)(C)C)C(=O)N4[C@H]3c3ccc(O)cc3)cc2)[C@]12C(=O)Nc1ccccc12,0.94,-0.0508,0.193,0.252,1.16,0.703,0.193,0.653,0.22,-1.28 (inactive)
C=C(/C(=C/C[C@@H](OC(C)=O)c1ccc(CO)o1)c1cnc2ccccc2c1)C(C)C,0.452,1.23,0.88,0.594,1.4,1.9,-0.527,1.37,0.463,-3.13 (inactive)
CN(C)CCCC[C@@H]1NC(=O)[C@H]2C[C@@H](C(=O)NCCCCCNC(=O)CS)[C@@H](c3ccc(O)cc3)N2C1=O,0.504,-0.54,-0.0308,-0.293,0.756,0.421,0.64,-0.78,-0.128,-1.25 (inactive)
CCCC[C@H]1C[C@@H]1[C@@H]1N(P(=O)(c2ccccc2)c2ccccc2)[C@](CO)(c2ccccc2)CC12CC2,0.108,1.12,0.737,0.936,0.156,-1.11,-1.75,-0.519,0.434,2.75 (inactive)
O=C1c2ccccc2[C@](Cc2ccccc2I)(C(=O)O)[C@H](c2ccc(CO)cc2)N1Cc1ccccc1C(F)(F)F,1.3,1.09,0.425,0.9,0.72,-0.238,-0.635,-0.374,1.12,0.63 (inactive)
O=C1C2C=CC(C(O)c3cccc4ccccc34)N(n3cnnc3)C2C(=O)N1Cc1ccccc1 (stereo not given),0.968,-0.0247,0.699,0.798,0.355,0.406,-0.94,0.302,0.872,1.06 (inactive)
Cc1ccc([C@H]2C(C(=O)O)=C[C@@H](C(C)C)N2S(=O)(=O)c2ccc(C)cc2)cc1,1.96,1.29,1.3,0.956,0.126,-0.376,-0.209,-0.297,0.133,1.85 (inactive)
C=C(CCCC)C(=O)CC[C@@H](OC(=O)c1ccccc1-c1ccccc1C(=O)O)c1ccc(CO)o1,0.39,1.1,-0.248,0.294,1.3,1.31,0.31,1.38,0.445,-3.84 (inactive)
CCCNC(=O)[C@@]1(C)c2ccccc2C(=O)N(C(C)C)[C@H]1c1ccc(CO)cc1,-0.853,-0.54,0.198,-0.879,-0.127,-0.343,-0.809,-1.38,-0.867,0.33 (inactive)
COc1cc2c(cc1O)C(c1ccc(CN3CCCC3)cc1)N(Cc1sc3ccccc3c1Cl)CC2 (stereo not given),0.423,-0.18,0.0344,0.455,1.03,1.17,-0.763,0.501,0.421,1.14 (inactive)
O=C1OCCC=C[C@H]2OC34C=CCN(c5ccc6ccccc6c5)C(=O)[C@H]3N(CCCCCCO)C(=O)[C@@H]4C12 (stereo not given in full),-0.365,-0.992,-0.0504,-0.771,-0.761,-0.97,1.48,-0.61,-0.451,-1.2 (inactive)
